# Measurements reported in article PMC5540273 (PLoS ONE, 2017).
# How the values were obtained:
# Settings in all cases: concentration: 1 μM, replicates: in singlicate; n = 1
# PAK3 = test system: PAK3
# PAK4 = test system: PAK4
# PAK6 = test system: PAK6
# PAK7 = test system: PAK7
# PCTK1 = test system: T1, PCTK1
# T1 construct: gene CDK16
# PCTK2 = test system: T2, PCTK2
# T2 construct: gene CDK17
# PCTK3 = test system: T3, PCTK3
# T3 construct: gene CDK18
# PDGFRA = test system: PDGFRA
# PDGFRB = test system: PDGFRB
# PFTAIRE2 = test system: PFTAIRE2
# PFTK1 = test system: T4, PFTK1
# T4 construct: gene CDK14
# PHKG1 = test system: PHKG1
# PHKG2 = test system: PHKG2
# PIK3C2B = test system: PIK3C2B
# PIK3C2G = test system: PIK3C2G
# PIK3CA = test system: PIK3CA
# PIK3CB = test system: PIK3CB
# PIK3CD = test system: PIK3CD
# PIK3CG = test system: PIK3CG
# PDPK1 = test system: PDPK1
# 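Also: KINOMEscan kinase panel screen.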
SMILES,%Inh (PAK3),%Inh (PAK4),%Inh (PAK6),%Inh (PAK7),%Inh (PCTK1),%Inh (PCTK2),%Inh (PCTK3),%Inh (PDGFRA),%Inh (PDGFRB),%Inh (PFTAIRE2),%Inh (PFTK1),%Inh (PHKG1),%Inh (PHKG2),%Inh (PIK3C2B),%Inh (PIK3C2G),%Inh (PIK3CA),%Inh (PIK3CB),%Inh (PIK3CD),%Inh (PIK3CG),%Inh (PDPK1)
CNc1cc(-c2ccc3c(N)n[nH]c3c2)nc(N)n1 [GSK2224810],0%,0%,0%,17%,0%,16%,0%,0%,44%,0%,18%,0%,18%,0%,0%,0%,9%,1%,5%,–
Cl.Cl.Cl.N#Cc1ccc(CCNc2nccc(-c3cccc(CN4CCNCC4)c3)n2)cc1 [GSK2137462],6%,0%,8%,12%,0%,0%,0%,0%,34%,16%,14%,25%,23%,0%,0%,1%,13%,0%,12%,8%
CSc1ccc(-c2nc3n(c2-c2ccncc2)CCC3)cc1 [SKF-105561],0%,0%,0%,0%,3%,5%,0%,28%,0%,1%,2%,5%,0%,19%,21%,0%,0%,0%,23%,0%
COc1ccc(Nc2nccc(-c3ccc(NC(=O)c4cc5cc(F)ccc5[nH]4)cc3)n2)cc1 [GSK1229496],0%,0%,0%,5%,0%,0%,0%,0%,47%,0%,13%,0%,0%,0%,0%,0%,0%,0%,2%,0%
CC(C)c1cc(-c2ccc3c(N)n[nH]c3c2)nc(N)n1 [GSK2250882],0%,0%,0%,6%,0%,9%,11%,0%,18%,26%,4%,1%,5%,0%,0%,0%,0%,0%,5%,74%
Cc1ccc(NC(=O)Nc2ccccc2)cc1-c1ccc(C(=O)Nc2ccncc2)cc1 [GSK1398471],11%,0%,0%,1%,4%,0%,21%,49%,100%,25%,27%,0%,2%,27%,0%,29%,0%,0%,14%,26%
CC(=O)c1c(C)c2cnc(Nc3ccc(N4CCNCC4)cn3)nc2n(C2CCCC2)c1=O,6%,0%,0%,0%,0%,10%,8%,0%,0%,0%,5%,10%,12%,0%,0%,3%,0%,0%,12%,0%
O=C(Nc1n[nH]c2nc(-c3cccs3)c(Br)cc12)C1CC1 [SB-735297],0%,0%,3%,0%,28%,40%,6%,0%,43%,18%,14%,0%,0%,0%,0%,0%,22%,0%,10%,0%
c1ccc(-c2ccnc3[nH]ccc23)cc1 [SB-693578],0%,0%,4%,4%,7%,0%,24%,0%,0%,9%,9%,0%,0%,0%,0%,0%,0%,0%,0%,0%
O=C(Nc1n[nH]c2cc(-c3ccsc3)ccc12)C1CC1 [SB-732932],0%,22%,7%,0%,13%,31%,8%,57%,80%,13%,5%,21%,0%,14%,0%,3%,8%,0%,6%,0%
CNCc1ccc2nc(NC(=O)c3ccc(C(C)(C)C)cc3)cn2c1,4%,4%,0%,0%,41%,3%,0%,73%,74%,6%,0%,5%,0%,91.5%,0%,89%,16%,22%,40%,3%
COc1ccc(CSc2nnc(-c3ccc4c(c3)CCO4)o2)cc1,0%,0%,0%,0%,0%,5%,0%,0%,0%,0%,0%,0%,25%,0%,0%,0%,0%,0%,0%,0%
Nc1nccc(-c2c(-c3ccc(F)cc3)ncn2C2CCN(Cc3ccccc3)CC2)n1 [SB-219980],5%,0%,0%,0%,3%,0%,0%,22%,20%,5%,0%,1%,0%,17%,52%,0%,4%,35%,7%,0%
COc1cccc(C2=C(Nc3cc(Cl)c(O)c(Cl)c3)C(=O)NC2=O)c1 [SB-390767],100%,0%,0%,0%,2%,0%,0%,0%,0%,8%,0%,0%,0%,0%,0%,0%,0%,0%,0%,0%
COc1cccc(CNC(=O)NC2CCN(c3ccnc(Nc4ccc(F)cc4)n3)C2)c1 (stereo not drawn) [GSK1379723],38%,0%,0%,0%,10%,0%,14%,7%,15%,7%,0%,0%,26%,0%,0%,0%,0%,2%,0%,0%
Cn1cnc2c(N)ncnc21 [SKF-97623],0%,0%,0%,0%,0%,0%,0%,100%,0%,0%,0%,0%,0%,0%,0%,0%,0%,0%,4%,0%

SMILES,%Inh (PAK3),%Inh (PAK4),%Inh (PAK6),%Inh (PAK7),%Inh (PCTK1),%Inh (PCTK2),%Inh (PCTK3),%Inh (PDGFRA),%Inh (PDGFRB),%Inh (PFTAIRE2),%Inh (PFTK1),%Inh (PHKG1),%Inh (PHKG2),%Inh (PIK3C2B),%Inh (PIK3C2G),%Inh (PIK3CA),%Inh (PIK3CB),%Inh (PIK3CD),%Inh (PIK3CG),%Inh (PDPK1)
O=c1cc(N2CCOCC2)nc2n(Cc3ccccc3F)ccn12 [GSK2297428],24%,0%,0%,9%,0%,0%,0%,0%,8%,0%,23%,0%,0%,2%,0%,6%,94.5%,32%,24%,0%
Cc1ccccc1Cn1ccn2c(=O)cc(N3CCOCC3)nc12 [GSK2269905],0%,0%,0%,0%,1%,0%,0%,0%,13%,0%,12%,0%,0%,0%,0%,0%,99.9%,57%,0%,0%
COc1ccc(-c2coc3ccc(-c4nnc(C)o4)cc23)cc1,0%,5%,6%,5%,56%,0%,11%,0%,0%,0%,9%,0%,20%,0%,21%,0%,0%,0%,12%,33%
COc1cccc(NC(=O)Nc2ccc(C)c(-c3ccc(C(=O)Nc4ccncc4)cc3)c2)c1 [GSK1398474],27%,0%,0%,26%,0%,11%,13%,48%,100%,27%,0%,0%,17%,100%,0%,99.9%,0%,0%,99.9%,27%
CCn1c(-c2ccccc2)nc2cnccc21 [SB-733416],14%,0%,0%,0%,4%,0%,0%,0%,16%,0%,27%,0%,0%,0%,0%,0%,0%,13%,0%,0%
CS(=O)(=O)CCNCc1nc(-c2ccc3ncnc(Nc4ccc5c(cnn5Cc5ccccc5)c4)c3c2)cs1.Cl.Cl [GW569716],22%,0%,0%,0%,0%,0%,16%,0%,10%,0%,6%,0%,0%,53%,0%,0%,0%,1%,0%,0%
Fc1ccc(-c2nc3n(c2-c2ccncc2)CCS3)cc1 [GI98581],42%,0%,0%,0%,12%,0%,20%,0%,16%,11%,16%,0%,0%,92.7%,0%,91.9%,0%,0%,81%,36%
CCn1c(-c2c(N)noc2C)nc2cnccc21 [SB-737856],3%,0%,0%,0%,0%,0%,44%,0%,0%,15%,33%,0%,0%,1%,0%,0%,100%,3%,0%,2%
COc1ccc(Nc2nccc(NCCNC(=O)Nc3cc(C)ccc3C)n2)cc1 [GSK1379899],22%,0%,0%,0%,2%,0%,2%,0%,5%,9%,32%,0%,0%,90%,0%,86%,0%,0%,68%,0%
Cc1cccc2c(-c3ccncn3)c(-c3ccc(F)cc3)nn12 [GW515532],29%,0%,0%,3%,0%,0%,0%,0%,10%,9%,8%,0%,0%,0%,0%,0%,0%,5%,0%,17%
CN1c2ccc(-c3ccc(C(N)=O)cc3)cc2-c2[nH]ncc2S1(=O)=O,0%,5%,0%,0%,0%,0%,0%,0%,0%,0%,0%,0%,14%,0%,0%,0%,0%,0%,0%,21%
CC(C)c1ccc(O)cc1Nc1ccnc2ccc(C(F)(F)F)cc12 [GW482059],0%,0%,0%,0%,2%,0%,0%,3%,10%,1%,0%,0%,0%,0%,15%,0%,0%,25%,0%,18%
COC(=O)c1cccc(NC(=O)NC2CCN(c3ccnc(Nc4ccc(F)cc4)n3)C2)c1 (stereo not drawn) [GSK1379725],0%,0%,0%,0%,10%,0%,12%,0%,36%,5%,16%,0%,0%,0%,0%,0%,0%,0%,0%,0%
CCc1ccc(-c2ccc3c(c2)-c2n[nH]cc2S(=O)(=O)N3C)cc1,0%,0%,0%,0%,0%,0%,0%,0%,7%,0%,0%,0%,0%,0%,0%,0%,0%,0%,0%,4%
Cc1ccc(NC(=O)Nc2ccc(Cl)cc2)cc1-c1ccc(C(=O)Nc2ccncc2)cc1 [GSK1398472],21%,0%,0%,0%,5%,0%,0%,10%,99.7%,0%,12%,0%,0%,0%,0%,0%,36%,0%,0%,0%
O=c1cc(N2CCOCC2)nc2n(Cc3cccc(Cl)c3Cl)c3ccccc3n12 [GSK2299009],42%,0%,21%,12%,8%,8%,20%,0%,51%,29%,19%,7%,3%,0%,0%,7%,97.5%,3%,1%,0%
